Consider 21 molecules from PubChem BioAssay (NCI).

Assay [1] is described as follows: NCI Yeast Anticancer Drug Screen. Data for the rad50 strain (AID 155).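 Further: 0% = growth of vehicle-only cultures of the same strain.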 The conditions noted are these: S. cerevisiae rad50 strain growth inhibition; at 50.0 µM; stronger effect = higher value. The procedure, abridged: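 Compounds were tested on a yeast strain with an engineered DNA damage repair alteration; the reported value is growth inhibition normalised to vehicle treatment.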

Assay [2] in a line: NCI Yeast Anticancer Drug Screen. Data for the mec2-1 strain (AID 157). The following applies: S. cerevisiae mec2-1 strain, at 50.0 µM, stronger effect = higher value. An outline of the steps:
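Readout is yeast growth inhibition, normalised to vehicle-treated controls, in the mec2-1 strain exposed to compound.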

A short description of assay [3]: NCI Yeast Anticancer Drug Screen. Data for the sgs1 mgt1 strain (AID 161).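 Further: 0% = growth of cultures given vehicle only.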 The following applies: S. cerevisiae sgs1 mgt1 strain, at 50.0 µM, stronger effect = higher value. An outline of the steps: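 This yeast growth screen uses a strain with defined DNA-repair lesions; compound-treated growth is compared with vehicle-treated growth.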
Assay [4] can be described thus: NCI Yeast Anticancer Drug Screen. Data for the cln2 rad14 strain (AID 165).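 Further: 0% = growth equal to vehicle treated cultures.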 The following applies: S. cerevisiae cln2 rad14 strain, at 50.0 µM, stronger effect = higher value. An outline of the steps:
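Relative to vehicle controls, growth inhibition of compound-treated cln2 rad14 yeast was recorded.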

Assay [5] can be described thus: NCI Yeast Anticancer Drug Screen. Data for the bub3 strain (AID 167). The following applies: S. cerevisiae bub3 mutant strain, at 50.0 µM, stronger effect = higher value. The procedure, abridged: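 Growth of a checkpoint-deficient yeast mutant is measured after compound exposure. Values represent inhibition relative to vehicle.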
A short description of assay [6]: NCI Yeast Anticancer Drug Screen. Data for the mlh1 rad18 strain (AID 175). The following applies: S. cerevisiae mlh1 rad18 strain growth inhibition; at 50.0 µM; stronger effect = higher value. The procedure, abridged: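 Test agents were incubated with a yeast strain of defined genotype (DNA damage repair defect). Inhibition of growth was derived by comparison with vehicle-exposed cultures.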

Compounds without any hit were thinned out: in the full panel of roughly 79,000, 15% have a hit. A number with no mark means an inactive call. The source made the active and inactive calls. No stated cut-off is given here; in the data, active means growth inhibition above about 70%; inactive means the rest.

As for `CC1(C)OC(=O)N=C1c1ccc(F)cc1`, the growth inhibition is -9.3% in assay [1]; 7.7% in assay [2]; -1.25% in assay [3]; 2% in assay [4]; -1.65% in assay [5]; 17.4% in assay [6].
As for `C[C@]12CCC(=O)C=C1CC[C@@H]1[C@@H]2CC[C@]2(C)C(=O)NC(=O)C[C@@H]12`, the growth inhibition is -1.65% in assay [1]; -15.8% in assay [2]; 32.6% in assay [3]; 24.9% in assay [4]; -3% in assay [5]; -16.9% in assay [6].
Regarding `CCc1nc(N)nc(-c2nc(N)nc(CC)c2C)c1C`, the growth inhibition in assay [1] was 10.8%; in assay [2] it was -2.4%; in assay [3], -8.4%; in assay [4] it was -7.8%; in assay [5], -29.4%; in assay [6], 15.8%.
On to `CC(=O)C(C)(O)C(OP(=O)(O)O)c1ccccc1` (stereo unspecified), for which the growth inhibition is 0.65% in assay [1]; -10.5% in assay [2]; 4.6% in assay [3]; -37.4% in assay [4]; -11.1% in assay [5]; 3.55% in assay [6].
In the case of `OC1C2CC3C(C2)C13` (stereo unspecified), the growth inhibition is -25.6% in assay [1]; -12.6% in assay [2]; 2.25% in assay [3]; 4.8% in assay [4]; -18.4% in assay [5]; -25.8% in assay [6].
In the case of `COc1cc(-c2[nH]ncc2CCCC(=O)Nc2ccccc2[N+](=O)[O-])ccc1O`, the growth inhibition in assay [1] is 20.9%; in assay [2], -2.75%; in assay [3] it was -14.5%; in assay [4], 7.8%; in assay [5], -2.75%; in assay [6], 18.5%.
On to `COc1cc(=O)[nH]c(-c2ccccc2)c1OC`, for which the growth inhibition in assay [1] was -3.55%; in assay [2], 3.95%; in assay [3] it was 9%; in assay [4], -5.05%; in assay [5], 7.7%; in assay [6], 0.05%.
With `CCCCCCCCCCCCCCCC(=O)OCC1OC(OC(=O)CCCCCCCCCCCCCCC)C(OC(=O)CCCCCCCCCCCCCCC)C(OC(=O)CCCCCCCCCCCCCCC)C1OC(=O)CCCCCCCCCCCCCCC` (stereo unspecified), the growth inhibition was -19.8% in assay [1]; -25.8% in assay [2]; -19.9% in assay [3]; -7.05% in assay [4]; -24.7% in assay [5]; -14.8% in assay [6].
Consider `O=C1NC(N2CCOCC2)=N/C1=C\c1ccccc1`, for which the growth inhibition in assay [1] is 8%; in assay [2], 11.2%; in assay [3], -9.8%; in assay [4], -3.65%; in assay [5], -1.2%; in assay [6], -15.3%.
Turning to `CC1(C)Oc2ccc(NC(=O)CCC(N)C(=O)O)cc2O1` (stereo unspecified), the growth inhibition in assay [1] was -28.2%; in assay [2], -52.7%; in assay [3], -1%; in assay [4] it was 11.5%; in assay [5] it was 16.5%; in assay [6], -18.1%.
For the molecule `CC(=O)OCCCC1CO1` (stereo unspecified), the growth inhibition in assay [1] is 14.9%; in assay [2], -13.7%; in assay [3] it was -1.4%; in assay [4], 3.15%; in assay [5], -14.2%; in assay [6], 10.6%.
For `COc1ccc(Nc2nc(C#N)c(N)s2)cc1`, the growth inhibition in assay [1] is 3.75%; in assay [2], -12.6%; in assay [3], -0.15%; in assay [4] it was -0.2%; in assay [5], -27%; in assay [6], -9.5%.
On to `C/C(=N\N=C(/C)c1ccc(O)cc1O)c1ccc(O)cc1O`, for which the growth inhibition in assay [1] was 13.7%; in assay [2], 12.7%; in assay [3], -3.5%; in assay [4], 6.15%; in assay [5] it was 6.75%; in assay [6] it was -3.35%.
Regarding `O`, the growth inhibition in assay [1] was 13.2%; in assay [2] it was 9.15%; in assay [3], 17%; in assay [4], 6.2%; in assay [5], -16.8%; in assay [6], -4%.
With `CC(=O)CCc1ccc(OC(=O)C(Cl)Cl)cc1`, the growth inhibition is 27% in assay [1]; 12.1% in assay [2]; 18.7% in assay [3]; 13.8% in assay [4]; 13.9% in assay [5]; 29.6% in assay [6].
As for `CCCCCCCCCCCCSCCSCCC`, the growth inhibition in assay [1] was -19.1%; in assay [2] it was -10.7%; in assay [3], 1%; in assay [4], -14.6%; in assay [5], -7.35%; in assay [6] it was 4.5%.
Regarding `O=Cc1c[nH]c2ccccc12`, the growth inhibition was -7.7% in assay [1]; 9.95% in assay [2]; 22.8% in assay [3]; -15.6% in assay [4]; 1.85% in assay [5]; 6.25% in assay [6].
As for `COc1ccc(Cc2ccc(OC)cc2)cc1`, the growth inhibition in assay [1] was -34.2%; in assay [2] it was -5.3%; in assay [3] it was 8.15%; in assay [4], -9.15%; in assay [5], 5.15%; in assay [6] it was -15%.
On to `CCN(CC)CCCC(C)Nc1cc(C)nc(Nc2nc3cc(Cl)c(Cl)cc3[nH]2)n1` (stereo unspecified), for which the growth inhibition in assay [1] was 96.8% (active); in assay [2] it was 94.1% (active); in assay [3], 97.4% (active); in assay [4], 56.2%; in assay [5] it was 83.9% (active); in assay [6], 95.8% (active).
Turning to `O=C(O)C(=O)NCc1cnccn1`, the growth inhibition is 10.9% in assay [1]; -8.25% in assay [2]; -3.65% in assay [3]; -29.6% in assay [4]; 11.9% in assay [5]; -19.1% in assay [6].
Regarding `O=C(Oc1ccn(C2OC(CO)C(O)C2O)c(=O)c1)C12CC3CC(CC(C3)C1)C2` (stereo unspecified), the growth inhibition in assay [1] is 36.1%; in assay [2], 11.6%; in assay [3], 25.2%; in assay [4], 25.4%; in assay [5], 0.95%; in assay [6], 36.2%.
